gsp antag – antagonizes gsp, the McCune-Albright syndrome mutation; gsp-mutant cells, cAMP HTRF, 30 min; Potency, µM (highest dose often 76.9 µM), without a hit: at the highest dose activity change, negative = inhibition, hits mostly inhibitors; 0.4% of 340,000 active; AID 624288; calls by dose curve; cell line not stated here;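 further: intracellular cAMP measured with PDE inhibitor Ro 20-1724 present during compound exposure; potency means the concentration at half of the fitted maximal effect; on the % scale 0 is the no-effect control and ±100 the full control effect; nearly all actives have a fitted effect of over 65% in size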
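HTRF cAMP read-out (cAMP-d2 plus anti-cAMP antibody-K in lysis buffer, 30 min RT). Before lysis, cells are exposed to compounds with […] for 30 min at 37C in DPBS containing Ca/Mg, BSA and Tween 20.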
RXFP1 antag – antagonists of human relaxin receptor RXFP1. HEK293-RXFP1, relaxin-stimulated cAMP HTRF, 30 min; stronger effect = lower value. activity change, negative = inhibition, % at 57.5 µM. 0.59% of 350,000 active. AID 1259400;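 active means activity change of -60% or lower, but not beyond a set lower limit; inconclusive means change between -60% and -40%, or beyond the set limit; inactive means change above -40%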; further: on the % scale 0 is the no-effect control and ±100 the full control effect
Target sequence (Q9HBX9 whole entry, looked up): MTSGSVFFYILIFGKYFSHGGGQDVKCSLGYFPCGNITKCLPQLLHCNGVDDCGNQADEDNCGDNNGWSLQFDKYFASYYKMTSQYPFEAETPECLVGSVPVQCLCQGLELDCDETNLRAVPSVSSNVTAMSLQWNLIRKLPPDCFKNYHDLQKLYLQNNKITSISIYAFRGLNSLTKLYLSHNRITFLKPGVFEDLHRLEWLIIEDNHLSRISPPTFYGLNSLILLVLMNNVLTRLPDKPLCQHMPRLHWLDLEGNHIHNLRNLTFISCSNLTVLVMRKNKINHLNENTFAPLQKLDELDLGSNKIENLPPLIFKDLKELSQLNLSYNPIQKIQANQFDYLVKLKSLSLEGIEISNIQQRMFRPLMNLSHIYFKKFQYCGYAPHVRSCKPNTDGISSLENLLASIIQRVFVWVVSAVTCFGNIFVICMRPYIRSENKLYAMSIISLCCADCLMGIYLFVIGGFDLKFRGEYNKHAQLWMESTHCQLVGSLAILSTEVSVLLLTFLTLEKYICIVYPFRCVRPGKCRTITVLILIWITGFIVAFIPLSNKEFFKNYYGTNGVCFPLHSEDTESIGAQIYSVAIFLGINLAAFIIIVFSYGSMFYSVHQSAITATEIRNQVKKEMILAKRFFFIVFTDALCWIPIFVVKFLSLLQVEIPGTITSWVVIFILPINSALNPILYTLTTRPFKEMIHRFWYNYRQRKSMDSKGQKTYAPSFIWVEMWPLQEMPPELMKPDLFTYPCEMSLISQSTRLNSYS
RXFP1 ag – RXFP1 (human) receptor agonism | Q9HBX9 | HEK293T-RXFP1 cAMP TR-FRET, 30 min; response scale: percent of porcine relaxin response, buffer zero | Potency, µM (titrated, usually from 57.5 µM), for the others: top-dose activation, actives largely listed as activators | 0.3% of 370,000 active | AID 2676; active means well fitted activation curve with a large enough effect; inconclusive means small, poorly fitted or top-dose-only effect; further: potency means the concentration at half of the fitted maximal effect; on the % scale 0 is the no-effect control and ±100 the full control effect; nearly all actives have a fitted effect of over 60% in size
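HEK293 cells stably expressing RXFP1, treated 30 min at 37C with compounds plus PDE4 inhibitor Ro 20174; cAMP measured by HTRF TR-FRET. Normalized to buffer and 29 nM porcine relaxin; EC50 by Hill fit.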
gsp agonist – agonists of gsp mutant (McCune-Albright syndrome); Potency, µM (top dose mostly 76.9 µM), for the others: top-dose activation (cAMP increase), actives largely listed as activators; gsp mutant cells, cAMP HTRF, 30 min; 0.13% of 340,000 active; active means well fitted activation curve with a large enough effect; inconclusive means small, poorly fitted or top-dose-only effect, or another doubt; inactive means no such curve, though single readings can be large or run the other way; cell line not stated here;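 further: phosphodiesterase inhibitor Ro 20-1724 added with compounds to block cAMP breakdown; potency means the concentration at half of the fitted maximal effect; nearly all actives have a fitted effect of over 60% in size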
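Cells stably selected in G418 were plated at 2000/well, grown 16-24 hr, then given compounds in DMSO with the PDE inhibitor […] (300 uM solution added) for 30 min at 37C; cAMP was read by HTRF.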
Active calls of the source: *; ? = inconclusive; · = no result shown; [ ] = another dose, or the depositor's remark. This is a sample that favours compounds with a hit; in the whole collection about 0.9% have one here.

SMILES	gsp antag	RXFP1 antag	RXFP1 ag	gsp agonist
CCOC(=O)c1c(NC(=O)CSc2nc3ccc(OC)cc3[nH]2)sc2c1CC(C)(C)NC2(C)C	-6%	-62*	0%	3%[15.4 µM]
CC(C)Cc1ccc(C(C)CC2=CCC(CN(C)C)C2=O)cc1 (configuration not stated)	-7%	-83*	·	10%
CN(Cc1ccccc1F)c1nc(-c2cccnc2)nc2ccccc12	?	-67*	-3%	1%[15.4 µM]
NC1=Nc2cccc3cccc1c23	-30%	2	1%	-8%[15.4 µM]
Clc1ccccc1/C=C/C=N/Nc1nc(N2CCOCC2)nc(N2CCOCC2)n1	13µM*	-23	-1%	-7%[15.4 µM]
CCc1ccc(-n2nc(CO)c(C(=O)NC)n2)cc1	·	-8	0%	·
CC1=C(SCc2ccccc2)C(=O)c2ccccc2C1=O	-12%	?	·	11µM*
Cc1ccc(-n2ncc(C(=O)NCCN3CCC(Cc4ccccc4)CC3)c2C2CCN(C(=O)OC(C)(C)C)CC2)cc1	·	-69*	-3%	·
COc1cc(N2C(=O)C=CC2=O)ccc1N1C(=O)C=CC1=O	50µM*	?	·	0%
Cc1cccc(-n2nnnc2S(C)(=O)=O)c1	·	-84*	0%	·
CCOc1ccccc1NC(=O)N1CC(CC)Oc2ccccc21 (configuration not stated)	·	-80*	-1%	·
Cc1ccccc1N(C(=O)c1snc(C(N)=O)c1N)C(C(=O)NCC1CCCO1)c1ccc(F)cc1 (configuration not stated)	-15%	-90*	1%	10%[15.4 µM]
Oc1ccc(-c2csc(Nc3ccccn3)n2)cc1O	-5%	-63*	-2%	-5%
CC1C(c2ccc3c(c2)OCO3)c2cc3c(cc2OC1N1CCOCC1)OCO3 (configuration not stated)	-3%	-73*	·	1%
Cc1ccc(CS(=O)(=O)c2ncc(Cl)c(C(=O)Nc3nnc(C(C)C)s3)n2)cc1	18µM*	-93*	0%	-10%[15.4 µM]
Cc1ccc(NC(=O)CCc2nnc3ccc(N4CCN(C)CC4)nn23)cc1F	6%	12	25µM*	?
COc1cccc(N2CCN(c3cnc4ccccc4n3)CC2)c1	45µM*	-20	-2%	15%[15.4 µM]
COc1cc2c(cc1OC)CN(C(=O)[C@H](C)N[C@@H](CCc1ccccc1)C(=O)O)[C@H](C(=O)O)C2	·	23	·	·
Cc1nn(-c2ccc(F)cc2)c(Cl)c1/C=C(/CC(=O)O)c1nc2ccccc2s1	-20%	4	·	-21%
CCN1CCN(Cc2c(O)ccc3c(C)cc(=O)oc23)CC1	6%	0	14%	7%
COc1cc(CC(=O)OCC(=O)Nc2cc([N+](=O)[O-])ccc2Cl)cc(OC)c1OC	-15%	-2	4%	-17%
COCCNC(=O)c1cnn2c(C(F)(F)F)cc(-c3ccc(C)cc3)nc12	35µM*	-12	-1%	-78%
COc1cc2nc(Nc3ccc(C)c(Cl)c3)nc(N)c2cc1OC	1%	-25	-1%	-10%
CC(=O)/C=C/C=C1/C2CCC(C2)C1(C)C (configuration not stated)	·	-20	·	·
CN1N=C2c3ccccc3CCC2C1c1ccc(F)cc1 (configuration not stated)	-2%	-3	-4%	-10%[15.4 µM]
SMILES	gsp antag	RXFP1 antag	RXFP1 ag	gsp agonist
CC(C)N(C(=O)c1cc2c(Cl)nc3ccccc3c2s1)C1CCCCC1	·	·	-4%	·
O=C(O)CSc1ccnc2cc(Cl)ccc12	21%	20	13µM*	20%[15.4 µM]
CCOc1ccccc1NC(=O)COC(=O)C(CC)c1ccccc1 (configuration not stated)	10µM*	-11	1%	25%
COc1cc(OC)c(NC(=O)Cn2c(=O)oc3cc(S(=O)(=O)N4CCCC4)ccc32)cc1Cl	·	?	0%	·
O=C(Cc1ccc(S(=O)(=O)N2CCOCC2)s1)Nc1nc2c(s1)CCCC2	7.9µM*	-31	0%	-38%
CCOC(=O)c1c(C)oc2nc(C)nc(NCc3ccccc3OC)c12	·	-15	0%	·
COc1ccc(OCC(O)CN(CCO)CC(O)Cn2ccc3ccccc32)cc1 (configuration not stated)	-4%	-64*	1%	8%[15.4 µM]
O=C(CCS(=O)(=O)c1nc(-c2cccs2)cc(C(F)(F)F)n1)Nc1cc(Br)ccc1O	·	-116*	6%	·
COC(=O)c1ccc2nc(NC(=O)C3CCCCC3)sc2c1	3%	-9	6%	-44%
COc1ccc(-n2c(=O)c3c(c4cc(OC)ccc4n3C)n(Cc3ccc(F)cc3Cl)c2=O)cc1	·	·	0%	·
CC(CN1CCOCC1)C(Cc1ccccc1)(Cc1ccccc1)C(=O)N1CCCC1 (configuration not stated)	·	8	·	·
Cc1ccc(CN(Cc2ccco2)C(=O)COc2cccc(C)c2C)o1	·	-96*	0%	·
CCOC(=O)c1c(C)n(-c2ccc(C)cc2)c2ccc(OCC(O)CN3CCN(C)CC3)cc12 (configuration not stated)	11%	-86*	0%	-25%
CC(C)(C)c1cc(=O)[nH]c(SCc2ccccc2)n1	-1%	-33	0%	-8%[15.4 µM]
Cc1ccc(-c2nnc(Nc3ccc(F)cc3)c3ccccc23)cc1S(=O)(=O)N1CCN(C)CC1	·	-4	6%	·
CC(C)=C1C2CCC1C(C(=O)Nc1sc(C)c(-c3ccc(C(C)C)cc3)c1C(N)=O)C2C(=O)O (configuration not stated)	32µM*	-3	0%	0%
C=CCSc1nnc(NC(=O)c2cccc(S(=O)(=O)N(C)c3ccccc3)c2)s1	40µM*	-28	-2%	-1%
Cc1ccccc1/C=C1\Sc2ccc(C(=O)N3CCN(c4ccccn4)CC3)cc2N(C)C1=O	?	-5	0%	-53%
O=C(COc1ccc([N+](=O)[O-])cc1)N(Cc1ccccc1)Cc1ccccc1	-19%	·	1%	-46%
Cc1ccc(C)c(N2CCN(C(=O)C3CCN(c4nc(C)cc(C)n4)CC3)CC2)c1	35µM*	-1	0%	-36%
Cc1ccc(Cl)cc1N1CCN(C(=O)Cn2cnc3nc4c(cc3c2=O)CCCC4)CC1	·	-68*	3%	·
COc1ccc(CC(=O)NNS(=O)(=O)c2ccc([N+](=O)[O-])cc2)cc1OC	7%	-84*	-1%	1%
O=C(Oc1ccc(N(C(=O)c2ccncc2)S(=O)(=O)c2ccc(F)cc2)cc1)c1ccncc1	-5%	-90*	2%	-21%
CCCCS(=O)(=O)c1nc(-c2ccc(Br)cc2)cc(-c2ccccc2)c1C#N	·	-6	19%	·
CN1Cc2cc(C(=O)N3CCC(C4CCNCC4)CC3)ccc2N[C@@H](CC(=O)O)C1=O	·	-13	·	·

Screening results (PubChem BioAssay)
